Reference: publication PMC4336329 (PLoS ONE, 2015)
Out of some 310,000 compounds screened, about 14,000 (4.5%) showed an effect of 50% or more. Effects have a minus sign here. For the sample, strong results were picked, then their nearest neighbours and some compounds at random.

Target: human ether-à-go-go-related gene (hERG) potassium channel (human, UniProt Q12809)
Test: primary screen, population patch clamp on CHO cells stably expressing hERG; higher = less effect of the substance
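Also: peak tail current of the secondary pulse compared with the same well before compound.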

human ether-à-go-go-related gene (hERG) potassium channel, sequence (Q12809 whole entry, looked up): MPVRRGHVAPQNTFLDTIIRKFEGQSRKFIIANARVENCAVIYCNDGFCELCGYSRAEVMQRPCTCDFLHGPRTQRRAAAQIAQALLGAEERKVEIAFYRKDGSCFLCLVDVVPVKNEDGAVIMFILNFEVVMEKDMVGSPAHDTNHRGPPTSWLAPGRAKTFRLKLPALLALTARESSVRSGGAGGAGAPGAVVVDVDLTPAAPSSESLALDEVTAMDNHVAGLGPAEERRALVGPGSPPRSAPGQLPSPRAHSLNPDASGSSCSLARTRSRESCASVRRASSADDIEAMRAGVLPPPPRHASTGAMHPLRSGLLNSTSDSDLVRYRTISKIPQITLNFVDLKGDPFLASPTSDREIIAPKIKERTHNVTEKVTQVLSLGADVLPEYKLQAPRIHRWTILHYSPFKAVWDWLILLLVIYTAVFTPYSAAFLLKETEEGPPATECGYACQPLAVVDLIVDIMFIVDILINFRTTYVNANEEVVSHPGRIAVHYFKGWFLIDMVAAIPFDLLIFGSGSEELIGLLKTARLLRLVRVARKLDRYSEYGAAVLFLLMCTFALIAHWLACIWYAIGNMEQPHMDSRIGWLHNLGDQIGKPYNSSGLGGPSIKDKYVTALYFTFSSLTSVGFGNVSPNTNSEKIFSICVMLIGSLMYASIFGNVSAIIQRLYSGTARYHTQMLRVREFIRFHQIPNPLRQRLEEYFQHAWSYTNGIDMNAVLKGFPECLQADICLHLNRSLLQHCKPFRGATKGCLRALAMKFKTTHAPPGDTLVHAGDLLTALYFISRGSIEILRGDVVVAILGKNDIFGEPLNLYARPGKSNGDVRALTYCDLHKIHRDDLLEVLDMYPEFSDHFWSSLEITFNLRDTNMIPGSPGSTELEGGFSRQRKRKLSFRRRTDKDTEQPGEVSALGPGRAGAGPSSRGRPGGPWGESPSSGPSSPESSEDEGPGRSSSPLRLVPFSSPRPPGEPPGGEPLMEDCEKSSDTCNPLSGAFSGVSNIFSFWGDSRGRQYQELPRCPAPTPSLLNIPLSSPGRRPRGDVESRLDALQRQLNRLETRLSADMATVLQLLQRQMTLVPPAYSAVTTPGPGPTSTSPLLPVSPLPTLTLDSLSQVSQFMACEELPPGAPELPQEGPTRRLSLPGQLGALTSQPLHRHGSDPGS

Row | SMILES | hERG current change (%, negative = inhibition) at 10uM [%]
1 | ClCC1NCC(c2ccccc2Cl)c2c1[nH]c1ccccc21 (stereo not drawn) | 0.482
2 | Cc1ccc(C=Nc2ccc(N(C)C)cc2)o1 | -0.267
3 | CCOc1ccc(CN2CCN(C3CCSCC3)CC2CCO)cc1 (stereo not drawn) | -74.3
4 | O=C(c1cccs1)N1CCN(C(=O)c2ccco2)c2ccccc2C1 | -13.6
5 | CCOc1ccccc1CN1CCN(CC2=Cc3cc(OC)ccc3OC2)CC1CCO (stereo not drawn) | -83.3
6 | COc1ccc(C2SCC(=O)N2C)cc1 (stereo not drawn) | 1.55
7 | Cc1cc(Cl)ccc1OCC(=O)NNC(=O)C1CCN(c2ncnc3sc(C)c(C)c23)CC1 | 5.64
8 | COc1c(C)cc(C(=O)C2CCCN(Cc3cccc4nccnc34)C2)cc1C (stereo not drawn) | -64.5
9 | C/C(=N/NC(=O)CNC(=O)c1ccccc1)c1ccc(C)cc1 | -41.5
10 | OCCNc1nc(N2CCCC2)nc(N2CCCC2)n1 | -2.85
11 | O=C(O)/C=C/c1cn(-c2ccccc2)nc1-c1ccccc1 | 3.71
12 | CC(=O)c1ccc(NS(=O)(=O)c2c(C)cc(C)cc2C)cc1 | 17.9
13 | C/C(=N\N1CCN(Cc2ccc(Cl)cc2)CC1)c1ccc([N+](=O)[O-])cc1 | -72.6
14 | C=CCN(c1ccccc1)S(=O)(=O)c1cc(C(=O)NC2=NCCS2)ccc1Cl | 63.3
15 | CC(C)C[C@@H](COc1ccccc1)N1CCN(Cc2ccccc2)CCC1=O | -35.4
16 | Cc1ccc(-n2c(C)nnc2SCC(=O)N2CCc3ccccc3C2)cc1 | -53.3
17 | CC1CCN(S(=O)(=O)c2ccc3c4c2CC(=O)N4CC(C)S3)CC1 (stereo not drawn) | 7.22
18 | COc1cc(CNCCc2ccccc2)ccc1OCc1ccc(Cl)nc1.Cl | -39.5
19 | CC1CCN(CCn2c(=S)[nH]c3ccccc3c2=O)CC1 | -32.6
20 | COc1ccc(C(C(=O)NC2CCCC2)N(C(=O)CNC(=O)c2ccco2)c2cccnc2)cc1 (stereo not drawn) | 14.7
21 | COc1cccc(OCCOCCNCCO)c1 | -6.7

Row | SMILES | hERG current change (%, negative = inhibition) at 10uM [%]
22 | COC(=O)c1ccc(-c2nc(CN3CCCN(C(=O)c4ccco4)CC3)c(C)o2)cc1 | -41.4
23 | Cc1ccc(NC(=O)C2CCCN(c3ncccn3)C2)cc1F (stereo not drawn) | -0.00042
24 | CCN(CC)C(=O)CSc1nnc(-c2ccccc2)c(-c2ccccc2)n1 | -20.4
25 | O=[N+]([O-])c1cccc(CN2CCN(c3cccc4[nH]ccc34)CC2)c1 | -7.67
26 | Cc1ccc(NC(=O)CSCC(=O)N2CCN(Cc3ccc4c(c3)OCO4)CC2)cc1 | -25.9
27 | CCS(=O)(=O)N1CCC(C(=O)Oc2ccccc2OC)CC1 | 18.5
28 | COc1ccc2[nH]c(=O)c(CN(CC3CCCO3)C(=S)Nc3cccc(C)c3)cc2c1 (stereo not drawn) | 16.3
29 | CC(=O)c1ccc(N2CCN(C(=O)c3ccc4ccccc4n3)CC2)cc1 | -43.1
30 | CN(Cc1ccc(F)cc1)C(=O)c1cccc(NS(=O)(=O)c2ccccc2)c1 | -13.4
31 | Cn1c(=O)[nH]c(=O)c2c1nc(SCC(=O)O)n2CCCc1ccccc1 | 3.89
32 | O=[N+]([O-])c1cccc(-c2c(-c3ccccc3)ncc3cc(F)ccc23)c1 | 0.428
33 | CS(=O)(=O)c1ccccc1C(=O)NC1CCCc2ccccc21 (stereo not drawn) | 66.1
34 | CC(=O)c1ccc(S(=O)(=O)N2CCC(c3nc4ccccc4[nH]3)CC2)cc1 | -54.3
35 | O=C(Cc1cccs1)Nc1cc(S(=O)(=O)N2CCCCC2)ccc1Cl | -0.378
36 | Cn1c2ccccc2c2cnn(CC(=O)N3CCC4(CC3)OCCO4)c(=O)c21 | -22.2
37 | COc1ccccc1N1CCN(C(=O)c2cc(C)oc2C)CC1 | 21
38 | O=C(NCCNS(=O)(=O)c1ccccc1)N1CCOCC1 | 18.3
39 | COc1ccc(CNC(=O)CC(C)S(=O)(=O)c2ccc3c(c2)NC(=O)CO3)cc1 (stereo not drawn) | 10.1
40 | CCC(N=c1cc(-c2ccc(OC)cc2)oc2ccc(C)cc12)C(=O)O (stereo not drawn) | -74.4
41 | O=C(Nc1ccccc1N1CCN(C(=O)c2ccccc2)CC1)c1ccc(Br)o1 | -63.5
42 | Cc1cccc(S(=O)(=O)N2CCN(Cc3ccc4c(c3)OCO4)CC2)c1 | -35.2
